target: WDR7; test: pooled miR-30 sensor sort-seq; sequence = guide strand; conditions: shRNA
Note: reference of the scale not given here.

Sequence | sensor-assay potency score (higher = more potent)
TTGTCCGTCGTGACATCCTGTT | -0.875
TTTGTCCGTCGTGACATCCTGT | -0.661
TTTAGAATCTCAACTGCTGTTA | 0.0218
TGTCTTTATTGCTTGAACCATC | -1.06
ATATTTGGAACACACAACCAAA | -1.51
TATTGCTTGAACCATCAGGGAG | -0.959
TAGCTGACCATGTAGAACCTGC | 0.024
TAAGTGAATCAACAGCAGCAGG | -1.52
TTAGACAAACAAGTGATTGATG | -0.425
TTAGGTTTGTCTTTATTGCTTG | 0.201
TTAATTTGCAGTTCTACTGAAA | -0.417
TAACACAGTGCATAGCAGCTAA | -0.462

target: WDR96; test: as above; conditions: shRNA

Sequence | sensor-assay potency score (higher = more potent)
TCATCTTGCACAACAAGCGTTC | -0.652
TAGATTTCCGAACAGCTTCTGA | -0.901
TTACACAAAATGATACTCGATT | -0.176
TTTTTGAGTAGTTTCTTGCAGT | -0.3
TTGCTGATCATAAACGACGTGC | 0.0797
TAATCTTTCAACTTCAGTCTGT | 0.842
TAAGTTGTCATAGTGCTCCTTG | 0.702
TACACAAGCACAATCCTCCAGC | -0.19
TTGCCTTTCAATTTGGTCCTTC | 0.277
TTTCTCTAGAGCTTAATTCTTC | -0.586
TACATCTTTACTTTCCATCATG | -0.972

From the OligoGym collection
